# From PubChem BioAssay
# Sfp inh – qHTS Assay for Inhibitors of Bacillus subtilis Sfp phosphopantetheinyl transferase (PPTase); 4'-phosphopantetheinyl transferase ffp (Bacillus subtilis), Q9F4F7; Biochemical Sfp PPTase activity, qHTS; Potency, µM, for the others: largest response in the series, negative = inhibition, hits mostly inhibitors; hit rate 3.5% among 310,000; AID 1490, 2009;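 note: the enzyme is Sfp with the accession as filed and its product quenches rhodamine fluorescence; 0% = enzyme reaction without inhibitor and -100% = no enzyme wells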
#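 Buffer: 50 mM Hepes-Na pH 7.6, 10 mM MgCl2, 0.01% Nonidet P-40, 0.01% BSA. Enzyme 15 nM, pre-exposed to compound 15 min; substrates then added and fluorescence change tracked over 30 min.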
# HP1b chromo inh – HTS for Inhibitors of HP1-beta Chromodomain Interactions with Methylated Histone Tails. AlphaScreen HP1-beta / biotin-H3K9me3 peptide binding. Potency, µM (titrated, usually from 114 µM), for inactives: at the highest dose activity change, negative = inhibition, most hits filed as inhibitors. hit rate 0.56% among 390,000; note: nearly all actives have a fitted effect of over 70% in size
#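 AlphaScreen: HP1-beta (50 nM) preformed 30 min with biotin-H3(1-18)K9me3 peptide (50 nM) in PBS pH 7.4, 0.01% Tween-20. Compound added for 30 min at RT, then streptavidin donor/nickel chelate acceptor beads (10 ug/mL) for 30 min.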
# G9a inh – qHTS Assay for Inhibitors of Histone Lysine Methyltransferase G9a | Histone-lysine N-methyltransferase EHMT2 (Homo sapiens), Q96KQ7 | G9a H3K9 monomethylation, AlphaScreen, 2 h | Potency, µM (titrated, usually from 102 µM), for the others: top-dose activity, negative = inhibition, most hits filed as inhibitors | hit rate 8.8% among 350,000 | AID 504332, 2011; note: % is set by controls: 0 for no effect and ±100 for the full control effect; nearly all actives have a fitted effect of over 75% in size
#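 Quantitative HTS format: methyltransferase activity on a biotin-tagged H3K9 peptide is measured by AlphaScreen, using a rabbit anti-monomethyl-H3K9 antibody with streptavidin donor and anti-IgG acceptor beads. Final levels are 20 nM enzyme, 500 nM peptide, 20 uM SAM; 2 h RT.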
# BAZ2B inh – qHTS Assay for Inhibitors of BAZ2B. Bromodomain adjacent to zinc finger domain protein 2B (Homo sapiens), Q9UIF8. AlphaScreen BAZ2B-H3K14Ac peptide displacement. Potency, µM (doses to about 114 µM), for inactives: at the highest dose activity change, negative = inhibition, hits mostly inhibitors. hit rate 4.4% among 360,000; note: % is set by controls: 0 for no effect and ±100 for the full control effect; nearly all actives have a fitted effect of over 60% in size
#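 Protein-peptide AlphaScreen: BAZ2B 50 nM, b-H3K14Ac 50 nM, 1x PBS pH 7.4 + 0.01% Tween-20. Preincubation 30 min RT; cpd 30 min RT (top 110 uM); beads 20 min RT, light-protected.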
# 12-LOX inh – Primary qHTS assay for inhibitors of human arachidonate 12S-lipoxygenase (ALOX12): Round 2; Polyunsaturated fatty acid lipoxygenase ALOX12 (Homo sapiens), P18054; purified 12hLO, xylenol orange hydroperoxide absorbance; Potency, µM (series often up to 108 µM), inactives show top-dose activity change, negative = inhibition, usual class: inhibitors; hit rate 1.1% among 580,000; AID 1671190, 2021; note: % is set by controls: 0 for no effect and ±100 for the full control effect
#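 Purified human 12hLO at 150 nM in 25 mM Hepes, 0.01% Triton X-100, pH 7.0, preincubated 15 min at room temperature with compound. Reaction started with 40 uM arachidonic acid, 30 min at room temperature. Hydroperoxide measured by Fe-xylenol orange, 573/405 nm absorbance ratio.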
# JMJD2A Tudor – qHTS Assay for Inhibitors of JMJD2A-Tudor Domain; Lysine-specific demethylase 4A (Homo sapiens), O75164; hit rate 4.4% among 390,000; AlphaScreen JMJD2A-Tudor / H3K4me3 peptide binding; Potency, µM (top dose mostly 114 µM), for inactives: at the highest dose activity change, negative = inhibition, most hits filed as inhibitors; note: % is set by controls: 0 for no effect and ±100 for the full control effect; nearly all actives have a fitted effect of over 50% in size
# Starred values were filed as active, the others as inactive; ? = inconclusive; / = not tested or not shown; [ ] = another dose, or the depositor's remark. This is a sample that favours compounds with a hit; in the whole collection about 8.7% have one here. Calls come from the whole dose curve; as a rule, active = well fitted curve in the direction sought with a large enough effect; inconclusive = small, poorly fitted or top-dose-only effect, or another doubt; inactive = no such curve, though single readings can be large; an effect the other way counts as inactive or inconclusive. Potency is the fitted concentration of half-maximal effect.
SMILES,Sfp inh,HP1b chromo inh,G9a inh,BAZ2B inh,12-LOX inh,JMJD2A Tudor
CCOc1cc(/C=C2/NC(=O)NC2=O)ccc1OCc1ccccc1F,/,/,/,/,17.2%,/
NCC(=O)O,-20.5%,/,/,/,-27.0%[57.4 µM],/
Cc1cccc(Nc2ncnc(N)c2[N+](=O)[O-])n1,28.0%,8.1%,-15.5%[59 µM],-9.6%,-10.7%,-10.6%
COC(=O)c1cn(CC(=O)N2CCC(C)CC2)c2ccccc12,/,/,/,/,2.6%,/
Cc1cccc(CN2CCN(CC(=O)N3CCCC3)C2=O)c1,10.4%,22.4%,21.3%,8.3%,0.0%,7.4%
CC(C)(C)C(CCl)C(=O)NN=C(c1ccccc1)c1ccccc1 (stereo unspecified),/,49.2%,-29.3%[2.33 µM],?,-22.2%,100µM*
COc1ccc(Cl)cc1NC(=O)c1nn(C)c(=O)c2ccccc12,/,/,/,/,19.5%,/
Cc1cnc(CNc2ccnc(-c3ccc(C(=O)N(C)C)cc3)n2)cn1,-7.7%,/,/,/,35.5µM*,/
O=C(c1ccccc1Br)N1CCc2c([nH]c3ccccc23)C1,6.0%,-15.6%,9.2%[2.33 µM],?,?,?
Cc1sc(-n2c(C)ccc2C)c(C#N)c1C,63.1µM*,-33.0%,7.94µM*,-6.0%,?,-35.9%
Cc1ccc(F)cc1NC(=O)C(C)(C)c1ccccc1,/,/,/,/,-25.8%,/
COc1ccccc1/C=C/C(=O)Nc1nc(N)n(-c2ccccc2)n1,29.5%,42.3%,14.1%,56.2µM*,407.3%,-15.6%
Cc1nnc(SCC2=C(C(=O)O)N3C(=O)C(NC(=O)c4cccc(F)c4F)C3SC2)s1 (stereo unspecified),56.2µM*,10.7%,?,?,-19.2%,-21.6%
COC(=O)CN1C(=S)N(c2ccc(Cl)cc2)C(=O)C1CC(=O)Nc1ccc(F)cc1 (stereo unspecified),-6.6%,13.8%,50.1µM*,3.4%,?,-23.2%
Cc1ccc(Nc2nc(C(N)=O)c(NC(=O)c3ccccc3Br)s2)cc1,/,3.6%[57 µM],-23.1%[59 µM],9.0%,14.1µM*,-10.1%
CCCNC(=O)C1CCN(C(=O)CCc2c(C)[nH]c(C(=O)OCC)c2C)CC1,/,/,/,/,5.1%,/
COCc1cc(=O)n2[nH]c(-c3ccsc3-n3c(C)ccc3C)cc2n1,56.2µM*,11.7%,-34.0%[59 µM],?,?,-10.7%[11.4 µM]
Cc1ccc(C(=O)Nc2nc3ccccc3c(=O)s2)cc1,56.2µM*,17.0%,8.91µM*,?,-20.0%,89.1µM*
Cc1cc(C(=O)CN2C(=O)NC3(CCCCC3)C2=O)c(C)n1-c1ccc2c(c1)OCO2,-24.8%,?,11.6%[59 µM],?,-13.5%,56.2µM*
O=C(NNS(=O)(=O)c1ccc(F)cc1)c1cccc(O)c1,-0.3%,11.7%,/,8.2%,6.6%,25.1µM*
Cn1c(=O)c2c(nc(SCC(=O)O)n2Cc2cccc(C(F)(F)F)c2)n(C)c1=O,6.4%,47.1%,14.1µM*,4.5%,-6.5%,-27.3%
Cc1ccc(Cl)cc1N1CCN(CC(=O)N(C)CC(=O)Nc2ccccc2C(F)(F)F)CC1,/,/,/,/,-2.3%,/
CCCCCCNC(=O)c1cc(-c2ccccc2)nc2ccccc12,/,/,/,/,-22.9%,/
O=C(Oc1cccc2cccnc12)c1cccc(-n2cnnn2)c1,-2.4%,28.0%,5.62µM*,?,1.8%,-26.4%
C=CCn1c(COc2ccc(Cl)cc2)nnc1SCC(=O)NCC(=O)OCC,14.5%,24.2%,28.2µM*,-26.1%,-6.3%,-19.1%
CN1C(=O)CC(C(=O)O)C12CCN(C(=O)c1ccc3c(c1)CCC3)CC2 (stereo unspecified),/,/,/,/,4.9%,/
